The record followed here is PubChem BioAssay AID623979 (Broad Institute, 2012).

The structures appear in SMILES notation. Entries with a potency or affinity are not part of this list. Records with an inconclusive call do not appear. Values without a mark were called inactive.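 How the source made its calls: active means fitted half-maximal inhibition concentration at or below twice the top tested dose in every test run; inconclusive means runs disagree, or a weak flat response or poor fit; inactive means the rest, including flat or wrong-direction curves.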

In the test the target is Cyclin-dependent kinase 5 activator 1 (Homo sapiens) + Cyclin-dependent kinase 5 (Homo sapiens) (UniProt Q15078+Q00535). Description: inhibitors of human CDK5 activity – biochemical, microfluidic mobility shift, dry powder, set 2, selectivity assay for GSK3beta inhibitor project, dose response (AID 623979). Particulars: recombinant CDK5-p25, Caliper peptide conversion, 55 min; series mostly up to 35 µM; activity change, negative = inhibition: at the top concentration.
Sequence of Cyclin-dependent kinase 5 activator 1 (Homo sapiens) + Cyclin-dependent kinase 5 (Homo sapiens) (Q00535 whole entry, looked up): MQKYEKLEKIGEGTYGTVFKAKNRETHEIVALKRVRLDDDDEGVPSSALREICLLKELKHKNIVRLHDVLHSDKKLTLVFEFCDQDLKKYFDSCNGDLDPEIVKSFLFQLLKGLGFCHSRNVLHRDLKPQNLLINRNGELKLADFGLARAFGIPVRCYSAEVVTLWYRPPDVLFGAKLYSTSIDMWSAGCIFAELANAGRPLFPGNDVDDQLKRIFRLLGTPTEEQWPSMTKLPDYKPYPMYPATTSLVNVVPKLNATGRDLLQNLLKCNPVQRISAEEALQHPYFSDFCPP
Sequence of Cyclin-dependent kinase 5 activator 1 (Homo sapiens) + Cyclin-dependent kinase 5 (Homo sapiens) (Q15078 whole entry, looked up): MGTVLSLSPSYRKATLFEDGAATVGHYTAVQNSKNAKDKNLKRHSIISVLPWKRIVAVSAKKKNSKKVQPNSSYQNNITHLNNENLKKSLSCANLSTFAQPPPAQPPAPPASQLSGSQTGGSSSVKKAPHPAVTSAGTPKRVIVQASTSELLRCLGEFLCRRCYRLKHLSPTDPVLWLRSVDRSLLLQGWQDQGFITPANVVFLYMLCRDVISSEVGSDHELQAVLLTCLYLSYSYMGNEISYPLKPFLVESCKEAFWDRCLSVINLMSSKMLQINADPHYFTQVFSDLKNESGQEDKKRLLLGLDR
Turning to `Nc1nonc1-n1nnc(C(=O)N/N=C/c2c(F)cccc2Cl)c1-c1ccc2c(c1)OCO2`, the “activity change, negative = inhibition” value is -2.78%. To `Nc1nc(NCC2CCCO2)nc(Nc2ccc(Cl)cc2)c1[N+](=O)[O-]` (stereo not given) belongs -6.71%; to `Nc1nc(NCC2CCCO2)nc(Nc2ccc(F)cc2)c1[N+](=O)[O-]` (stereo not given), -9.06%. The result for `Cc1cccc(OCC(=O)Nc2ccc3c(c2)C(=O)NC3=O)c1` reads -5.65%. The result for `Clc1ccc(CSc2nnc(-c3ccncc3)o2)c(Cl)c1` reads -0.53%; that for `COc1cc(C(=O)N2CCN(c3ccccn3)CC2)cc(OC)c1OC`, -2.66%. Turning to `COC(=O)c1ccc(CSc2ccc3nnc(-c4ccc(F)cc4)n3n2)o1`, the “activity change, negative = inhibition” value was -2.23%. To `Cc1ccc(S(=O)(=O)N2CCN(CC(=O)N/N=C/c3ccccn3)CC2)cc1` belongs -4.16%; to `Nc1nonc1-n1nnc(C(=O)N/N=C/c2cccc(Cl)c2)c1CN1CCCCCC1`, -2.45%. To `CCOc1ccccc1/C=N/NC(=O)c1nnn(-c2nonc2N)c1CN1CCCCCC1` belongs -4.37%.
